Test results published in PubChem BioAssay AID493034 (The Scripps Research Institute Molecular Screening Center, 2011).
The whole screen tested about 2,400 compounds, of which about 2,200 (92%) were called active. The set was probably picked from earlier hits. The list shows a part of the results. Unmarked numbers belong to inactive results.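 Rule for the calls: active = mean inhibition over triplicate runs exceeds the cutoff derived for the earlier primary screen (cut at about 25% in these data); inactive = the rest.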

Each molecule was assayed against Platelet-activating factor acetylhydrolase IB subunit alpha2 (Homo sapiens) (UniProt P68402) (assay: PAFAH1B2 inhibitors, confirmation, biochemical, fluorescence polarization, FP-rhodamine probe, triplicate (AID 493034;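 note: 0% = enzyme with DMSO and 100% = wells lacking PAFAH1B2 protein; inhibitors lower polarization by leaving the probe unbound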)). Settings: recombinant PAFAH1B2, FP-rhodamine probe fluorescence polarization; at 3.39 µM; stronger effect = higher value.
Platelet-activating factor acetylhydrolase IB subunit alpha2 (Homo sapiens), sequence (P68402 whole entry, looked up): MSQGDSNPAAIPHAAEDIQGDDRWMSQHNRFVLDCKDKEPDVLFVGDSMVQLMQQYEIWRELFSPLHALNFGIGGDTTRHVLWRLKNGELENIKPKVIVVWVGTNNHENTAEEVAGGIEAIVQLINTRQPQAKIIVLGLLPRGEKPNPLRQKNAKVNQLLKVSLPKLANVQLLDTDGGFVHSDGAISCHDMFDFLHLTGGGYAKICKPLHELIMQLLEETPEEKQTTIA
In the case of `CC(Oc1ccc2c(-c3ccccc3)cc(=O)oc2c1)C(=O)NC(Cc1c[nH]c2ccccc12)C(=O)O` (configuration not stated), the inhibition is reported as 59% (active). `COc1cc(C=O)ccc1OCCSc1ccc(C)cc1` gave an inhibition of 23%. For `O=C(O)c1ccc(Cl)c(S(=O)(=O)N(Cc2ccccc2)c2ccc(F)cc2)c1`, the inhibition was 22.7%. For `CCN(CC)CCN(C(=O)c1ccc(S(=O)(=O)N(CC)c2ccccc2)cc1)c1nc2c(OC)ccc(OC)c2s1`, the inhibition was 16.4%. In the case of `Cc1ccc(S(=O)(=O)N2[C@@H](c3ccc(C(C)(C)C)cc3)C(C(=O)O)=CC[C@H]2c2ccc(C(C)C)cc2)cc1`, the inhibition is reported as 89.3% (active). In the case of `Cc1occc1C(=O)O/N=C(\N)c1ccc(Cl)cc1`, the inhibition is reported as 27.4% (active). In the case of `COC(=O)c1sc(-c2ccc(Cl)cc2)cc1NC(=O)COCC(=O)O`, the inhibition is reported as 11.5%. With `Cc1ccc(S(=O)(=O)N2[C@@H](c3ccc(Br)cc3)C(C(=O)O)=CC[C@H]2c2ccc(Cl)c(Cl)c2)cc1` the inhibition was 85.2% (active). For `O=C1C(=O)C(c2ccccc2)C(=O)C1c1ccccc1` (configuration not stated), the inhibition was 25.4% (active). With `Nc1ccc(CSc2ccccc2)cc1` the inhibition was 30.1% (active). `CC(OC(=O)C1=COCCO1)C(=O)Nc1ncc(Cl)cc1Cl` (configuration not stated) was tested, and the inhibition was 3.49%. Molecule `Cc1ccc(S(=O)(=O)N2[C@@H](c3cccc(C)c3)C(C(=O)O)=C[C@H]2C(C)(C)C)cc1` has an inhibition of 18.7%. In the case of `O=C(COc1ccc(Cl)cc1)NC1=NN(c2ccccc2)C(=O)C1`, the inhibition is reported as 67.5% (active). `CC(NC(=O)CN1C(=O)NC(Cc2ccccc2)(Cc2ccccc2)C1=O)C12CC3CC(CC(C3)C1)C2` (configuration not stated) was tested, and the inhibition was 71.1% (active). With `COc1ccc(/C=C2\SC(=O)N(CCCC(=O)Nc3cc(Cl)ccc3C(=O)O)C2=O)cc1` the inhibition was 40.3% (active). Molecule `CC(C)(C)[C@@H]1COC(=O)[C@H](Cc2ccc(F)cc2)C/C=C\C[C@@H](CC(=O)NCCO)C(=O)N1` has an inhibition of 17.5%. With `Cc1ccc(S(=O)(=O)Nc2ccc(Cl)cc2C(=O)c2ccc(F)cc2)cc1` the inhibition was 27.2% (active). Work on `Cc1noc(C)c1COc1ccccc1C(=O)NC(C)c1ccc(Cl)cc1` (configuration not stated) yielded an inhibition of 15.7%. With `O=C(O)c1ccccc1C(=O)NCCc1c(C(=O)O)[nH]c2ccc(Cl)cc12` the inhibition was 26% (active). For `CC(=O)c1sc(NC(=O)C2(F)C(F)(F)C(F)(F)C(F)(F)C(F)(F)C2(F)F)nc1C`, the inhibition was 28.6% (active). `O=C(NNS(=O)(=O)c1cccc(Cl)c1)c1cc(-c2ccc(F)cc2)nc2ccccc12` was tested, and the inhibition was 48.9% (active). Molecule `Cc1cccc(OCC(=O)NCC(=O)N/N=C/c2cc(Br)cc(Br)c2O)c1` has an inhibition of 19.1%. Work on `CC(=O)N1CCOc2ccc(S(=O)(=O)NCCc3ccc(C)cc3)cc21` yielded an inhibition of 23.7%. In the case of `O=C(Nc1nc2ccc(S(=O)(=O)N3CCCCC3)cc2s1)c1ccncc1`, the inhibition is reported as 20.7%. In the case of `O=[N+]([O-])c1ccc(S(=O)(=O)NNC(=S)NCCc2ccccc2)cc1`, the inhibition is reported as 38.5% (active). Molecule `CCN(C(=O)CSc1nnc(-c2ccc3c(c2)OCO3)o1)C1CCS(=O)(=O)C1` (configuration not stated) has an inhibition of 1.27%. Work on `OC(c1ccc(F)cc1)(C1CCCCC1)C(CN1CCOCC1)c1ccccc1` (configuration not stated) yielded an inhibition of 23.5%. Molecule `CCCCNC(=O)c1cccc(S(=O)(=O)N2CC3(C)CC2CC(C)(C)C3)c1` (configuration not stated) has an inhibition of 19.5%. With `CCOc1cc(Br)cc(C(c2c(C(=O)O)[nH]c3ccccc23)c2c(C(=O)O)[nH]c3ccccc23)c1O` the inhibition was 62.7% (active). In the case of `O=C(CCN1C(=O)/C(=C/c2ccccc2F)SC1=S)N[C@@H](CO)Cc1ccccc1`, the inhibition is reported as 60.2% (active). `CCOC(=O)Cc1csc(NC(=O)CSc2nc(-c3ccccc3)c(C#N)c(=O)[nH]2)n1` was tested, and the inhibition was 63.6% (active). With `Cc1c(C(=O)N2CCOCC2)cc(C(C)(C)C)n1-c1ccccc1` the inhibition was 41% (active). In the case of `O=C(O)c1[nH]c2ccccc2c1C(c1ccccc1)c1c(C(=O)O)[nH]c2ccccc12`, the inhibition is reported as 75.9% (active). In the case of `O=[N+]([O-])c1cc(-c2csc(NCCc3nc4cc(C(F)(F)F)ccc4n3CCCO)n2)ccc1Cl`, the inhibition is reported as 14.9%. For `NC1=NC(=O)/C(=C/c2cn(CCC(=O)O)nc2-c2ccc(F)cc2)S1`, the inhibition was 38.2% (active). In the case of `O=C1OC[C@@H]2CCCN2C(=O)[C@@H](CC(=O)N(CCO)Cc2ccccc2)C/C=C\C[C@H]1Cc1ccc(F)cc1`, the inhibition is reported as 29.1% (active). For `O=C(CCCN1C(=O)/C(=C\c2ccccc2)SC1=S)Nc1ccc(O)cc1C(=O)O`, the inhibition was 61.7% (active). For `CC(=O)C[C@H](O)CC(=O)[C@H]1OC(=O)CCCCCCCCc2ccccc21`, the inhibition was 31.4% (active). `O=C(CN1CCN(S(=O)(=O)c2ccc(Br)s2)CC1)NC1CCCCC1` gave an inhibition of 22.8%. For `O=C(O)c1ccc(CSCc2ccccc2Cl)o1`, the inhibition was 14.4%. For `NC(=NCCc1ccc(Cl)cc1)NS(=O)(=O)c1ccc(F)cc1`, the inhibition was 50.7% (active). For `N#C/C(=C/c1cn[nH]c1-c1ccc(Br)cc1)C(=O)O`, the inhibition was 20.3%. `CCOC(=O)N1CCN(C(=O)c2ccccc2NC(=O)COc2ccccc2)CC1` showed an inhibition of 1.01%. `O=C(O)c1ccn2c(C(=O)c3ccc(Cl)cc3)c(-c3ccccc3)cc2c1` was tested, and the inhibition was 62.6% (active). In the case of `CC(C)(C)n1cnc2cc(NCc3ccc(Br)cc3)ccc21`, the inhibition is reported as 35.2% (active). In the case of `CCOC(=O)c1ccccc1NC(=O)CSc1nnc(C)c(=O)[nH]1`, the inhibition is reported as 22.2%. Molecule `COc1ccccc1CNC(=O)COC(=O)c1ccc(C(=O)c2ccccc2)cc1` has an inhibition of 3.07%.
